According to PubChem BioAssay (NCI):
The panel holds about 79,000 compounds, 15% with a hit somewhere; the sample as a whole holds those more often. Unmarked numbers belong to inactive results. Activity calls are given as the source filed them. No stated cut-off is given here; in the data, active means growth inhibition above about 70%; inactive means the rest.

Legend:
[1] = NCI Yeast Anticancer Drug Screen. Data for the rad52 strain (AID 147);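 further: 0% = growth of vehicle-treated control cultures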; settings: S. cerevisiae rad52 mutant growth inhibition, active compounds read high
Method in brief: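 The repair-mutant yeast strain was incubated with compounds, then growth was read and inhibition derived relative to vehicle.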

[2] = NCI Yeast Anticancer Drug Screen. Data for the wt1 strain (AID 149);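 further: 0% = growth of vehicle-treated wt1 cultures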; settings: S. cerevisiae wt1 strain (SPY 50644) growth inhibition, active compounds read high
Method in brief: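 Using yeast strain wt1, compound-induced growth inhibition was determined against vehicle-treated cultures.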

[3] = NCI Yeast Anticancer Drug Screen. Data for the rad50EPP+ strain (AID 151);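 further: 0% = growth of vehicle-treated control cultures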; settings: S. cerevisiae rad50 mutant strain, active compounds read high
Method in brief: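 Vehicle-normalised growth inhibition; rad50EPP+ yeast strain, altered in DNA damage repair, compound-treated.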

[4] = NCI Yeast Anticancer Drug Screen. Data for the mgt1 strain (AID 153); settings: S. cerevisiae mgt1 mutant growth inhibition, active compounds read high
Method in brief: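 Vehicle-normalized growth inhibition is determined in mgt1 yeast, a strain selected for a defined alteration in DNA repair or cell cycle control.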

[5] = NCI Yeast Anticancer Drug Screen. Data for the rad50 strain (AID 155);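 further: 0% = growth of vehicle-only cultures of the same strain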; settings: S. cerevisiae rad50 strain growth inhibition, active compounds read high
Method in brief: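 Relative growth inhibition (compound vs vehicle) was measured in yeast with a defined repair-gene alteration.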

[6] = NCI Yeast Anticancer Drug Screen. Data for the mec2-1 strain (AID 157); settings: S. cerevisiae mec2-1 strain, active compounds read high
Method in brief: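 Mutant yeast (mec2-1) grown with compound; growth inhibition relative to vehicle control reported.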

[7] = NCI Yeast Anticancer Drug Screen. Data for the rad14 strain (AID 159);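 further: 0% = growth of vehicle-treated control cultures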; settings: S. cerevisiae rad14 strain growth inhibition, active compounds read high
Method in brief: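 Screen for anticancer potential: a yeast strain altered in DNA damage repair is grown with compound, and reduced growth is quantified against vehicle controls.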

[8] = NCI Yeast Anticancer Drug Screen. Data for the sgs1 mgt1 strain (AID 161);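 further: 0% = growth of cultures given vehicle only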; settings: S. cerevisiae sgs1 mgt1 strain, active compounds read high
Method in brief: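 This yeast growth screen uses a strain with defined DNA-repair lesions; compound-treated growth is compared with vehicle-treated growth.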

[9] = NCI Yeast Anticancer Drug Screen. Data for the CLN2oe strain (AID 163);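 further: 0% = growth of vehicle-only control cultures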; settings: S. cerevisiae CLN2oe strain, active compounds read high
Method in brief: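 Compounds are applied to yeast harbouring a defined cell-cycle control change; reduced growth compared with vehicle-treated controls gives the value.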

[10] = NCI Yeast Anticancer Drug Screen. Data for the cln2 rad14 strain (AID 165);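 further: 0% = growth equal to vehicle treated cultures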; settings: S. cerevisiae cln2 rad14 strain, active compounds read high
Method in brief: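 Readout is yeast growth inhibition versus vehicle-treated controls, using a strain with cln2 and rad14 alterations exposed to compound.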

[11] = NCI Yeast Anticancer Drug Screen. Data for the bub3 strain (AID 167); settings: S. cerevisiae bub3 mutant strain, active compounds read high
Method in brief: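 Screening used yeast with an engineered genetic alteration affecting cell cycle control. Compound-exposed cultures were compared with vehicle cultures, and reduced growth was taken as inhibition.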

[12] = NCI Yeast Anticancer Drug Screen. Data for the wt2 strain (AID 169);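 further: 0% = growth of vehicle-treated yeast cultures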; settings: S. cerevisiae wt2 strain growth inhibition, active compounds read high
Method in brief: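 Against vehicle-treated controls, the growth of yeast exposed to each compound was compared, and the inhibition was recorded.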

[13] = NCI Yeast Anticancer Drug Screen. Data for the mlh1 strain (AID 171);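 further: 0% = growth of vehicle-treated control cultures of the same strain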; settings: S. cerevisiae mlh1 strain growth inhibition, active compounds read high
Method in brief: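 Measured: yeast growth. Reference: vehicle-treated controls. Organism: strain with a defined alteration affecting DNA damage repair or cell cycle control, treated with compound.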

[14] = NCI Yeast Anticancer Drug Screen. Data for the sgs1 strain (AID 173);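 further: 0% = growth of vehicle-only control cultures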; settings: S. cerevisiae sgs1 mutant, active compounds read high
Method in brief: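 Each compound was added to cultures of the altered yeast strain. Growth was recorded, and inhibition was derived by comparison with vehicle controls.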

[15] = NCI Yeast Anticancer Drug Screen. Data for the mlh1 rad18 strain (AID 175); settings: S. cerevisiae mlh1 rad18 strain growth inhibition, active compounds read high
Method in brief: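 Genetically defined yeast (DNA repair-deficient) exposed to compounds; growth inhibition determined relative to vehicle.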

[16] = NCI Yeast Anticancer Drug Screen. Data for the rad18 strain (AID 177); settings: S. cerevisiae rad18 mutant growth inhibition, active compounds read high
Method in brief: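 Vehicle-treated cultures served as the baseline for scoring compound-induced growth inhibition in DNA-repair-mutant yeast.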

[17] = at 5.0 µM (retest, dose inferred, filed as 0.5)
[18] = at 50.0 µM (retest, dose inferred, filed as 5.0)

## CCc1cccc(C(C)C)c1NC1=C([n+]2ccc(C)cc2)C(=O)c2ccccc2C1=O
[1]; at 1.2 µM
  growth inhibition: 2%
[1]; at 3.7 µM
  growth inhibition: 5%
[1]; at 11.0 µM
  growth inhibition: 12%
[1]; at 33.0 µM
  growth inhibition: 42%
[1]; at 100.0 µM
  growth inhibition: 83% (active)
[2]; at 1.2 µM
  growth inhibition: -2%
[2]; at 3.7 µM
  growth inhibition: -2%
[2]; at 11.0 µM
  growth inhibition: -4%
[2]; at 33.0 µM
  growth inhibition: -3%
[2]; at 100.0 µM
  growth inhibition: 6%
[3]; at 1.2 µM
  growth inhibition: 0%
[3]; at 3.7 µM
  growth inhibition: 7%
[3]; at 11.0 µM
  growth inhibition: 17%
[3]; at 33.0 µM
  growth inhibition: 31%
[3]; at 100.0 µM
  growth inhibition: 38%
[4]; at 1.2 µM
  growth inhibition: 0%
[4]; at 3.7 µM
  growth inhibition: -1%
[4]; at 11.0 µM
  growth inhibition: -1%
[4]; at 33.0 µM
  growth inhibition: 4%
[4]; at 100.0 µM
  growth inhibition: 11%
[5]; at 1.2 µM
  growth inhibition: -2%
[5]; at 3.7 µM
  growth inhibition: 0%
[5]; [17]
  growth inhibition: 37%
[5]; at 11.0 µM
  growth inhibition: 25%
[5]; at 33.0 µM
  growth inhibition: 63%
[5]; [18]
  growth inhibition: 87% (active)
[5]; at 50.0 µM
  growth inhibition: 89.1% (active)
[5]; at 100.0 µM
  growth inhibition: 81% (active)
[6]; at 1.2 µM
  growth inhibition: -1%
[6]; at 3.7 µM
  growth inhibition: -3%
[6]; [17]
  growth inhibition: 10%
[6]; at 11.0 µM
  growth inhibition: 11%
[6]; at 33.0 µM
  growth inhibition: 1%
[6]; [18]
  growth inhibition: 65%
[6]; at 50.0 µM
  growth inhibition: 63.1%
[6]; at 100.0 µM
  growth inhibition: 17%
[7]; at 1.2 µM
  growth inhibition: -1%
[7]; at 3.7 µM
  growth inhibition: 4%
[7]; at 11.0 µM
  growth inhibition: 4%
[7]; at 33.0 µM
  growth inhibition: 5%
[7]; at 100.0 µM
  growth inhibition: 21%
[8]; [17]
  growth inhibition: -3%
[8]; [18]
  growth inhibition: 36%
[8]; at 50.0 µM
  growth inhibition: 41.2%
[9]; at 1.2 µM
  growth inhibition: -3%
[9]; at 3.7 µM
  growth inhibition: -2%
[9]; at 11.0 µM
  growth inhibition: 1%
[9]; at 33.0 µM
  growth inhibition: -2%
[9]; at 100.0 µM
  growth inhibition: 11%
[10]; [17]
  growth inhibition: -6%
[10]; [18]
  growth inhibition: 32%
[10]; at 50.0 µM
  growth inhibition: 12.7%
[11]; at 1.2 µM
  growth inhibition: -8%
[11]; at 3.7 µM
  growth inhibition: -4%
[11]; [17]
  growth inhibition: 5%
[11]; at 11.0 µM
  growth inhibition: 1%
[11]; at 33.0 µM
  growth inhibition: 5%
[11]; [18]
  growth inhibition: 61%
[11]; at 50.0 µM
  growth inhibition: 41.5%
[11]; at 100.0 µM
  growth inhibition: 25%
[12]; at 1.2 µM
  growth inhibition: -2%
[12]; at 3.7 µM
  growth inhibition: -2%
[12]; at 11.0 µM
  growth inhibition: -2%
[12]; at 33.0 µM
  growth inhibition: 1%
[12]; at 100.0 µM
  growth inhibition: 6%
[13]; at 1.2 µM
  growth inhibition: -4%
[13]; at 3.7 µM
  growth inhibition: -6%
[13]; at 11.0 µM
  growth inhibition: -4%
[13]; at 33.0 µM
  growth inhibition: 2%
[13]; at 100.0 µM
  growth inhibition: 9%
[14]; at 1.2 µM
  growth inhibition: -3%
[14]; at 3.7 µM
  growth inhibition: -3%
[14]; at 11.0 µM
  growth inhibition: -2%
[14]; at 33.0 µM
  growth inhibition: -2%
[14]; at 100.0 µM
  growth inhibition: 18%
[15]; [17]
  growth inhibition: -4%
[15]; [18]
  growth inhibition: 24%
[15]; at 50.0 µM
  growth inhibition: 61.5%
[16]; at 1.2 µM
  growth inhibition: 0%
[16]; at 3.7 µM
  growth inhibition: -3%
[16]; at 11.0 µM
  growth inhibition: 0%
[16]; at 33.0 µM
  growth inhibition: 1%
[16]; at 100.0 µM
  growth inhibition: 17%

## CC1CC(Br)C(=O)O1 (stereo unspecified)
[1]; at 1.2 µM
  growth inhibition: -27%
[1]; at 3.7 µM
  growth inhibition: -35%
[1]; at 11.0 µM
  growth inhibition: -18%
[1]; at 33.0 µM
  growth inhibition: 89% (active)
[1]; at 100.0 µM
  growth inhibition: 92% (active)
[2]; at 1.2 µM
  growth inhibition: -48%
[2]; at 3.7 µM
  growth inhibition: -49%
[2]; at 11.0 µM
  growth inhibition: -22%
[2]; at 33.0 µM
  growth inhibition: 67%
[2]; at 100.0 µM
  growth inhibition: 88% (active)
[3]; at 1.2 µM
  growth inhibition: 12%
[3]; at 3.7 µM
  growth inhibition: 11%
[3]; at 11.0 µM
  growth inhibition: 34%
[3]; at 33.0 µM
  growth inhibition: 88% (active)
[3]; at 100.0 µM
  growth inhibition: 89% (active)
[4]; at 1.2 µM
  growth inhibition: -52%
[4]; at 3.7 µM
  growth inhibition: -49%
[4]; at 11.0 µM
  growth inhibition: -24%
[4]; at 33.0 µM
  growth inhibition: 69%
[4]; at 100.0 µM
  growth inhibition: 86% (active)
[5]; at 1.2 µM
  growth inhibition: -67%
[5]; at 3.7 µM
  growth inhibition: -55%
[5]; [17]
  growth inhibition: -14%
[5]; at 11.0 µM
  growth inhibition: -34%
[5]; at 33.0 µM
  growth inhibition: 74% (active)
[5]; [18]
  growth inhibition: 95% (active)
[5]; at 50.0 µM
  growth inhibition: 86.7% (active)
[5]; at 100.0 µM
  growth inhibition: 89% (active)
[6]; at 1.2 µM
  growth inhibition: -30%
[6]; at 3.7 µM
  growth inhibition: -18%
[6]; [17]
  growth inhibition: 1%
[6]; at 11.0 µM
  growth inhibition: 31%
[6]; at 33.0 µM
  growth inhibition: 95% (active)
[6]; [18]
  growth inhibition: 98% (active)
[6]; at 50.0 µM
  growth inhibition: 92.2% (active)
[6]; at 100.0 µM
  growth inhibition: 95% (active)
[7]; at 1.2 µM
  growth inhibition: -49%
[7]; at 3.7 µM
  growth inhibition: -42%
[7]; at 11.0 µM
  growth inhibition: -30%
[7]; at 33.0 µM
  growth inhibition: 58%
[7]; at 100.0 µM
  growth inhibition: 85% (active)
[8]; [17]
  growth inhibition: 9%
[8]; [18]
  growth inhibition: 77% (active)
[8]; at 50.0 µM
  growth inhibition: 87.8% (active)
[9]; at 1.2 µM
  growth inhibition: -44%
[9]; at 3.7 µM
  growth inhibition: -44%
[9]; at 11.0 µM
  growth inhibition: -13%
[9]; at 33.0 µM
  growth inhibition: 95% (active)
[9]; at 100.0 µM
  growth inhibition: 96% (active)
[10]; [17]
  growth inhibition: 39%
[10]; [18]
  growth inhibition: 86% (active)
[10]; at 50.0 µM
  growth inhibition: 84.8% (active)
[11]; at 1.2 µM
  growth inhibition: 8%
[11]; at 3.7 µM
  growth inhibition: 22%
[11]; [17]
  growth inhibition: 44%
[11]; at 11.0 µM
  growth inhibition: 74% (active)
[11]; at 33.0 µM
  growth inhibition: 96% (active)
[11]; [18]
  growth inhibition: 98% (active)
[11]; at 50.0 µM
  growth inhibition: 88.5% (active)
[11]; at 100.0 µM
  growth inhibition: 97% (active)
[12]; at 1.2 µM
  growth inhibition: -52%
[12]; at 3.7 µM
  growth inhibition: -40%
[12]; at 11.0 µM
  growth inhibition: -25%
[12]; at 33.0 µM
  growth inhibition: 30%
[12]; at 100.0 µM
  growth inhibition: 86% (active)
[13]; at 1.2 µM
  growth inhibition: -54%
[13]; at 3.7 µM
  growth inhibition: -51%
[13]; at 11.0 µM
  growth inhibition: -18%
[13]; at 33.0 µM
  growth inhibition: 79% (active)
[13]; at 100.0 µM
  growth inhibition: 90% (active)
[14]; at 1.2 µM
  growth inhibition: -41%
[14]; at 3.7 µM
  growth inhibition: -40%
[14]; at 11.0 µM
  growth inhibition: -31%
[14]; at 33.0 µM
  growth inhibition: 68%
[14]; at 100.0 µM
  growth inhibition: 88% (active)
[15]; [17]
  growth inhibition: -9%
[15]; [18]
  growth inhibition: 97% (active)
[15]; at 50.0 µM
  growth inhibition: 83.8% (active)
[16]; at 1.2 µM
  growth inhibition: -57%
[16]; at 3.7 µM
  growth inhibition: -50%
[16]; at 11.0 µM
  growth inhibition: -28%
[16]; at 33.0 µM
  growth inhibition: 69%
[16]; at 100.0 µM
  growth inhibition: 88% (active)
